# Tests used:
# Assay in all cases: DAPPL (digital affinity profiling via proximity ligation, sequencing); 10 mM Tris-HCl pH 7.5, 50 mM NaCl, 1 mM DTT, 4% glycerol, room temperature, 30 min; GST-TFs on glutathione beads, 16-mer random dsDNA library, 0.1% formaldehyde crosslink after washing; high values mean tight binding
# [1] = molecular target: T1, FLI1 (Homo sapiens, UniProt Q01543 1-452); details: protein: recombinant; tags: N-terminal GST; dsDNA, one strand shown
# T1 sequence: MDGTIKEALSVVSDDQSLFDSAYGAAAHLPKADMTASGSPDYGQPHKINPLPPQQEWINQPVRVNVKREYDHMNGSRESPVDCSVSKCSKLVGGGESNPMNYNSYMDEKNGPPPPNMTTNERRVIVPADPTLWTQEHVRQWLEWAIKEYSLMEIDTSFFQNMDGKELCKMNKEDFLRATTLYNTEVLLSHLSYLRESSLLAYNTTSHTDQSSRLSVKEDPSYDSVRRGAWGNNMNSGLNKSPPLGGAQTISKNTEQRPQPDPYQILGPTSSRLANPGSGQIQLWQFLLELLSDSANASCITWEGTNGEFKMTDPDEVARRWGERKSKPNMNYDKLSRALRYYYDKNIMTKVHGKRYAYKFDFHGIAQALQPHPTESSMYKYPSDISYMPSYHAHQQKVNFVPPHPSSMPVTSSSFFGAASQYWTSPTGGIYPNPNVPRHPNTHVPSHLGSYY
# Summary of the method: (§1)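 The binding signal reported is, for every hexamer, its read frequency for a factor over its read frequency for the tag-only sample. Reads came from pools of yeast-expressed, GST-fused human transcription factors on glutathione beads, barcoded with DNA and mixed with that sample, which were incubated with 200 nmole of a random double-stranded 16-mer DNA library in Tris/NaCl/DTT/glycerol buffer at room temperature for 30 min. After washing, the pools were crosslinked with 0.1% formaldehyde, proximity-ligated with BsaI/T4 ligase for 1 h at 37 °C, PCR-amplified and sequenced on an Illumina NextSeq500.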
# [2] = molecular target: T2, ELK1 (Homo sapiens, UniProt P19419 1-428); details: protein: recombinant; tags: N-terminal GST; dsDNA, one strand shown
# T2 sequence: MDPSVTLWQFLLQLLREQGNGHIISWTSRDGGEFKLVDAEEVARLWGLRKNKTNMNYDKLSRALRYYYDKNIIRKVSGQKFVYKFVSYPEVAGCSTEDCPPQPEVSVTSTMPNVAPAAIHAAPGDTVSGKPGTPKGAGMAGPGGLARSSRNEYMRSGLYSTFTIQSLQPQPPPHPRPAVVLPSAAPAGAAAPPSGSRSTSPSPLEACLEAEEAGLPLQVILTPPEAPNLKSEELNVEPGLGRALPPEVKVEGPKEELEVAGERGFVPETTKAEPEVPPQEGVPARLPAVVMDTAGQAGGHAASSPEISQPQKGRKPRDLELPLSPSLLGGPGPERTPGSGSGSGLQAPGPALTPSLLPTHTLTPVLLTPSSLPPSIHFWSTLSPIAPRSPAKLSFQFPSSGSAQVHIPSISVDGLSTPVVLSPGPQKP
# Summary of the method: as §1
# [3] = molecular target: T3, GABPA (Homo sapiens, UniProt Q06546 1-454); details: protein: recombinant; tags: N-terminal GST; dsDNA, one strand shown
# T3 sequence: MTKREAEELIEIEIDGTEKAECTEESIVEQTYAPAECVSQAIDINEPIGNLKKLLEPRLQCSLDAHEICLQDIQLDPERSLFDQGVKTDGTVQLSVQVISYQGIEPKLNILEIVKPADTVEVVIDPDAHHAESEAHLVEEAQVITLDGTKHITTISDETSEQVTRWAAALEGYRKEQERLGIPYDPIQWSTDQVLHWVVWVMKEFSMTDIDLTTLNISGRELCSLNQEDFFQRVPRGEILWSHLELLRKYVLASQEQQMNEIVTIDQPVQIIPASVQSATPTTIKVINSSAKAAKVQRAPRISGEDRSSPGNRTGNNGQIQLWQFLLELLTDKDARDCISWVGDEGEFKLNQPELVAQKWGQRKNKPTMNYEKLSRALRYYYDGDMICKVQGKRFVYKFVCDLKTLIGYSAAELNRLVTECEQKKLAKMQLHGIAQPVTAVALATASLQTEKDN
# Summary of the method: as §1
# [4] = molecular target: T4, ERG (Homo sapiens, UniProt P11308 1-479); details: protein: recombinant; tags: N-terminal GST; dsDNA, one strand shown
# T4 sequence: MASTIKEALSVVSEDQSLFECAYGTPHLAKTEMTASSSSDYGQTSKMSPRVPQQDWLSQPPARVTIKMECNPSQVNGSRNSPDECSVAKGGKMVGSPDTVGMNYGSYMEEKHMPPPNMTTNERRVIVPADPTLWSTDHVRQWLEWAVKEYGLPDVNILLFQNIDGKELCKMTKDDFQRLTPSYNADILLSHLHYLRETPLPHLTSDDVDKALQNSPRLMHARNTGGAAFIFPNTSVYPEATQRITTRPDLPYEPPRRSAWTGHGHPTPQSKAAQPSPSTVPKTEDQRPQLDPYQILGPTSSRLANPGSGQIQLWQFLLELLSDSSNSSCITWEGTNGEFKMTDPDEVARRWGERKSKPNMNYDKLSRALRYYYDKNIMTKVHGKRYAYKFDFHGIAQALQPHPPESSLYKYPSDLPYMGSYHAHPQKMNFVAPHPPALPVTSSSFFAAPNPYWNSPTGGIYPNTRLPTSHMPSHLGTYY
# Summary of the method: as §1
# [5] = molecular target: ELF1 (Homo sapiens, UniProt P32519 1-619); details: protein: recombinant; tags: N-terminal GST; dsDNA, one strand shown
# Summary of the method: as §1
# [6] = molecular target: T5, EHF (Homo sapiens, UniProt Q9NZC4 1-300); details: protein: recombinant; tags: N-terminal GST; dsDNA, one strand shown
# T5 sequence: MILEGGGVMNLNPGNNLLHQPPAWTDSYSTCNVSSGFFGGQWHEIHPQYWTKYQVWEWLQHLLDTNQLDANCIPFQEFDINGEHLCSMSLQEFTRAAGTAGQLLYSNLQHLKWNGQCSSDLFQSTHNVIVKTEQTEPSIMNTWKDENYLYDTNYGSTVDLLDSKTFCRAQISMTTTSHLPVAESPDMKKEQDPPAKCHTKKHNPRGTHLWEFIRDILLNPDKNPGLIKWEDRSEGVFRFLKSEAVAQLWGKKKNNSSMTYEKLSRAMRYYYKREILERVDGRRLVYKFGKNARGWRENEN
# Summary of the method: as §1
# [7] = molecular target: SPI1 (Homo sapiens, UniProt P17947 1-270); details: protein: recombinant; tags: N-terminal GST; dsDNA, one strand shown
# Summary of the method: as §1
# [8] = molecular target: SPIB (Homo sapiens, UniProt Q01892 1-262); details: protein: recombinant; tags: N-terminal GST; dsDNA, one strand shown
# Summary of the method: as §1
# [9] = molecular target: T6, ELK3 (Homo sapiens, UniProt P41970 1-407); details: protein: recombinant; tags: N-terminal GST; dsDNA, one strand shown
# T6 sequence: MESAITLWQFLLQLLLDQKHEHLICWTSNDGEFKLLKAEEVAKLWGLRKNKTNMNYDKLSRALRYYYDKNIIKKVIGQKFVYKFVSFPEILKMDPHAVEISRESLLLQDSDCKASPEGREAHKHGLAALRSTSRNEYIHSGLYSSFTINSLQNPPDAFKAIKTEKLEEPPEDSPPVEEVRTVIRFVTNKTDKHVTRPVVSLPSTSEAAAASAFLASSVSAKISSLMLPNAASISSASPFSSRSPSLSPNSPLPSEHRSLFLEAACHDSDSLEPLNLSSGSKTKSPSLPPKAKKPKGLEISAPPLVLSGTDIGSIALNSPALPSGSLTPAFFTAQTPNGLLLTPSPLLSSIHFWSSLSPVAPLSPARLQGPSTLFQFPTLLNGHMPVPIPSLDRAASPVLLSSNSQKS
# Summary of the method: as §1
# [10] = molecular target: T7, FEV (Homo sapiens, UniProt Q99581 1-238); details: protein: recombinant; tags: N-terminal GST; dsDNA, one strand shown
# T7 sequence: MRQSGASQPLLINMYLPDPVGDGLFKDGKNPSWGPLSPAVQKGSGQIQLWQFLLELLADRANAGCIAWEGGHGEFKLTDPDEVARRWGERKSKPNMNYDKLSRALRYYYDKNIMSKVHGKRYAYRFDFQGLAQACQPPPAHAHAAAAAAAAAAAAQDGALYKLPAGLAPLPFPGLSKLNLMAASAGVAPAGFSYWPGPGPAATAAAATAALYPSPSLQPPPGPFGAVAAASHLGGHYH
# Summary of the method: as §1
# [11] = molecular target: ETV5 (Homo sapiens, UniProt P41161 1-510); details: protein: recombinant; tags: N-terminal GST; dsDNA, one strand shown
# Summary of the method: as §1
# [12] = molecular target: HSF1 (Homo sapiens, UniProt Q00613 1-529); details: protein: recombinant; tags: N-terminal GST; chain copies: 3; dsDNA, one strand shown
# Summary of the method: as §1
# [13] = molecular target: T8, SPIC (Homo sapiens, UniProt Q8N5J4 1-248); details: protein: recombinant; tags: N-terminal GST; dsDNA, one strand shown
# T8 sequence: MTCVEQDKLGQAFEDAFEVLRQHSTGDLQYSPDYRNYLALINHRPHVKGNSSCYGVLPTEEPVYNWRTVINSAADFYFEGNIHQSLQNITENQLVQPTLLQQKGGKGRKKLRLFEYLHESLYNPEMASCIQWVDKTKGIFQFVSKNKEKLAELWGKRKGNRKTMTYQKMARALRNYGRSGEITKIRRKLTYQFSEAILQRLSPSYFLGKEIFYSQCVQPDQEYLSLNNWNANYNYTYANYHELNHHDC
# Summary of the method: as §1
# [14] = molecular target: ELF4 (Homo sapiens, UniProt Q99607 1-663); details: protein: recombinant; tags: N-terminal GST; dsDNA, one strand shown
# Summary of the method: as §1
# [15] = molecular target: T9, ELK4 (Homo sapiens, UniProt P28324-2 1-405); details: protein: recombinant; tags: N-terminal GST; dsDNA, one strand shown
# T9 sequence: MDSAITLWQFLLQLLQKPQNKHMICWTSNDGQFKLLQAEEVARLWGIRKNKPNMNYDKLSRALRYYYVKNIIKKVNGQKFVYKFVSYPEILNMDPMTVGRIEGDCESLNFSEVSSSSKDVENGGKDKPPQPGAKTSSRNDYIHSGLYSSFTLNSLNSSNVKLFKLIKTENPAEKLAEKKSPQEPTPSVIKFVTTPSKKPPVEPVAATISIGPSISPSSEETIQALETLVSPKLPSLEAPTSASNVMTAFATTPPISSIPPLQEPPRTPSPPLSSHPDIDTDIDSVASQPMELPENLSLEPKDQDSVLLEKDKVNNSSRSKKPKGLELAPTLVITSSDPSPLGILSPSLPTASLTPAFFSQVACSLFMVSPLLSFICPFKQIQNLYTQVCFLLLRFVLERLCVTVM
# Summary of the method: as §1
# [16] = molecular target: T10, ETV2 (Homo sapiens, UniProt O00321 1-342); details: protein: recombinant; tags: N-terminal GST; dsDNA, one strand shown
# T10 sequence: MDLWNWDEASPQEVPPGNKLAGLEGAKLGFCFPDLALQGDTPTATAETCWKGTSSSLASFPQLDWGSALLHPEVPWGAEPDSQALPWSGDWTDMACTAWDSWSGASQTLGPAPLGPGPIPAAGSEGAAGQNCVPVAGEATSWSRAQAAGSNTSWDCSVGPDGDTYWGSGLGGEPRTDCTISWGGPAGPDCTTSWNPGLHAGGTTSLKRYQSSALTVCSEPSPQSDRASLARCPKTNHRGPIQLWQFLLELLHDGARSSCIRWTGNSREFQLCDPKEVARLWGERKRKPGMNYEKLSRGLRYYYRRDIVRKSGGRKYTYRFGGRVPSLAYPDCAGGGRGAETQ
# Summary of the method: as §1
# [17] = molecular target: T11, ELF3 (Homo sapiens, UniProt P78545 1-371); details: protein: recombinant; tags: N-terminal GST; dsDNA, one strand shown
# T11 sequence: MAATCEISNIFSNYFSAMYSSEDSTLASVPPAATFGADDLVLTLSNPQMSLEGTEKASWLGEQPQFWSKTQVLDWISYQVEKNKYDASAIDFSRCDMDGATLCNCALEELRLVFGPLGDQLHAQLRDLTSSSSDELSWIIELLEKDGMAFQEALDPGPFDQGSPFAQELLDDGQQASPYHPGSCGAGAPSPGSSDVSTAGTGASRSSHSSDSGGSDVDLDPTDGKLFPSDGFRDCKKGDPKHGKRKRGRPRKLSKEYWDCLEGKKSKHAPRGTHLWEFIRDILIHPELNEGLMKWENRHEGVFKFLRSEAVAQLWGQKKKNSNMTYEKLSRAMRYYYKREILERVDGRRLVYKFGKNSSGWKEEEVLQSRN
# Summary of the method: as §1
# [18] = molecular target: CRX (Homo sapiens, UniProt O43186 1-299); details: protein: recombinant; tags: N-terminal GST; dsDNA, one strand shown
# Summary of the method: as §1
# [19] = molecular target: ETV1 (Homo sapiens, UniProt P50549 1-477); details: protein: recombinant; tags: N-terminal GST; dsDNA, one strand shown
# Summary of the method: as §1
# ELF1, sequence (P32519 whole entry): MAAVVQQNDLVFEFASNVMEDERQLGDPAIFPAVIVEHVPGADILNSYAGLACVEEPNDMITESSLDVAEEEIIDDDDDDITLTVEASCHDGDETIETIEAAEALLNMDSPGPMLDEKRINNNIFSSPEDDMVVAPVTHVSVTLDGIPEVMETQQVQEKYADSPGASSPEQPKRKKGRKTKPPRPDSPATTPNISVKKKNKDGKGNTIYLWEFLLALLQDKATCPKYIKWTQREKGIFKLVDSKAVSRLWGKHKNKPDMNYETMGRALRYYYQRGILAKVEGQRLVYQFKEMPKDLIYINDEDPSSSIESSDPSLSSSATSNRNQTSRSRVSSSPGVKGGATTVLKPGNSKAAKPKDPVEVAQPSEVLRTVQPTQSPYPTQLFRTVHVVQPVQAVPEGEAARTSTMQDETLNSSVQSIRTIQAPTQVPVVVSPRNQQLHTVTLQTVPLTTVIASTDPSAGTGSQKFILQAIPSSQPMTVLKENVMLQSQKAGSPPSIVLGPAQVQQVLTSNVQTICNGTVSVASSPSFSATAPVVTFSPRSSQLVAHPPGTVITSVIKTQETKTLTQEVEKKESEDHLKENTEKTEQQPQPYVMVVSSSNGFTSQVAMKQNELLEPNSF
# ELF4, sequence (Q99607 whole entry): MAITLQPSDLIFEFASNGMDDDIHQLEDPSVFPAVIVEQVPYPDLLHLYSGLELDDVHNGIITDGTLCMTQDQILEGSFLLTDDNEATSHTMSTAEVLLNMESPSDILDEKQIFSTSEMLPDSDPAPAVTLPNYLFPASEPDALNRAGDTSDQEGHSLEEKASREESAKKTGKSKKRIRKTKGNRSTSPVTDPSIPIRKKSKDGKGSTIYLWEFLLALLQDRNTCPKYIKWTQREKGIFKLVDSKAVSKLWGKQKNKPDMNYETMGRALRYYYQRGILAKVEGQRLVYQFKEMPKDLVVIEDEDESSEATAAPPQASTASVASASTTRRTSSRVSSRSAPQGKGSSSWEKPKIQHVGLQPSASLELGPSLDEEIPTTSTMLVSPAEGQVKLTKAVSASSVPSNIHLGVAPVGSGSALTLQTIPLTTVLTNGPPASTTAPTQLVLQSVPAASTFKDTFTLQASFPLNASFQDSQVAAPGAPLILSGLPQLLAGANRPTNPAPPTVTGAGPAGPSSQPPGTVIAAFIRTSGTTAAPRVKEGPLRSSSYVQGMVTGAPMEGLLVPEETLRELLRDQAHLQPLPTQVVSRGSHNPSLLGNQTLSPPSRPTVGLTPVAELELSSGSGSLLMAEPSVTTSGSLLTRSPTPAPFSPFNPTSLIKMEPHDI
# CRX, sequence (O43186 whole entry): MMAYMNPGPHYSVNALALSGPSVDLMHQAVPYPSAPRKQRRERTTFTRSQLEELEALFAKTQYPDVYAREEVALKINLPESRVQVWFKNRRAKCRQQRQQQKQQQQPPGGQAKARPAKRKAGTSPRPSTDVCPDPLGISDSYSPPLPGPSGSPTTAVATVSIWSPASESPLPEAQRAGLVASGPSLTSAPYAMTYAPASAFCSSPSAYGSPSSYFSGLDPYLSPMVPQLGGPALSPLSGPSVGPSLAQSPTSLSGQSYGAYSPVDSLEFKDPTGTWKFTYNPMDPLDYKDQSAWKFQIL
# SPIB, sequence (Q01892 whole entry): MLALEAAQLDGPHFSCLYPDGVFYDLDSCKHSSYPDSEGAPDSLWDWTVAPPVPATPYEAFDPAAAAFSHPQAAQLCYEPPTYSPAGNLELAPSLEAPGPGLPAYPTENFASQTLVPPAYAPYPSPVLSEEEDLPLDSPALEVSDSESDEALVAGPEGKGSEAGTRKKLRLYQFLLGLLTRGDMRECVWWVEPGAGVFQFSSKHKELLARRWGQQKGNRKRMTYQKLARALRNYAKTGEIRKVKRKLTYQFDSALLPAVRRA
# HSF1, sequence (Q00613 whole entry): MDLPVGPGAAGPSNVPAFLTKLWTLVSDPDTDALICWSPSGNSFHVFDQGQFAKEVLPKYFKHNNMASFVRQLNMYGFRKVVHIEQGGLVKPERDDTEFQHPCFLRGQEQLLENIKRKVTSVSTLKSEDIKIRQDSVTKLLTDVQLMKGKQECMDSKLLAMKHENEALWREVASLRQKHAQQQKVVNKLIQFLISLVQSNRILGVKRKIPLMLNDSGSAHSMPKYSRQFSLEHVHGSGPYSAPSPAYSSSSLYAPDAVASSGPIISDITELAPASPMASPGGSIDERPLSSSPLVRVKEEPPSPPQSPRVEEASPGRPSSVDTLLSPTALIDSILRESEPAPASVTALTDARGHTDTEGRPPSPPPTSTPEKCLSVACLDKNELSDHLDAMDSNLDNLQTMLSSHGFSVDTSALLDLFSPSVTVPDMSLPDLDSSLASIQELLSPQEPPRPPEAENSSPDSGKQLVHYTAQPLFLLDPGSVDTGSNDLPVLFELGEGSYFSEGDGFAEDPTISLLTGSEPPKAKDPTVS
# ETV5, sequence (P41161 whole entry): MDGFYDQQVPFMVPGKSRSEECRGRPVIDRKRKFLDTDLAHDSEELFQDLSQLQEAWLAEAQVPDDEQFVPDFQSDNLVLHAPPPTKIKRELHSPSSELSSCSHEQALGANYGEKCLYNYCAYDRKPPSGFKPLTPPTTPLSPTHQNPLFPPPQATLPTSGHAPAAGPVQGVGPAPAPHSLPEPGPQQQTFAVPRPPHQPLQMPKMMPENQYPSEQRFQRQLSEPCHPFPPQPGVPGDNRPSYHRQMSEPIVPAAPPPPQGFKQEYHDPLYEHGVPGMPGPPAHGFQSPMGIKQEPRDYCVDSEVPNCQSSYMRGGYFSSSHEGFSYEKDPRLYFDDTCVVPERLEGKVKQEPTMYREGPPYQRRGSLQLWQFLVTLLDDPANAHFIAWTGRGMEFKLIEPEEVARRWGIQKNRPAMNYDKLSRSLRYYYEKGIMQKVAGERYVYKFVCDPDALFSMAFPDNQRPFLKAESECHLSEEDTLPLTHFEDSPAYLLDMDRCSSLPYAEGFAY
# ETV1, sequence (P50549 whole entry): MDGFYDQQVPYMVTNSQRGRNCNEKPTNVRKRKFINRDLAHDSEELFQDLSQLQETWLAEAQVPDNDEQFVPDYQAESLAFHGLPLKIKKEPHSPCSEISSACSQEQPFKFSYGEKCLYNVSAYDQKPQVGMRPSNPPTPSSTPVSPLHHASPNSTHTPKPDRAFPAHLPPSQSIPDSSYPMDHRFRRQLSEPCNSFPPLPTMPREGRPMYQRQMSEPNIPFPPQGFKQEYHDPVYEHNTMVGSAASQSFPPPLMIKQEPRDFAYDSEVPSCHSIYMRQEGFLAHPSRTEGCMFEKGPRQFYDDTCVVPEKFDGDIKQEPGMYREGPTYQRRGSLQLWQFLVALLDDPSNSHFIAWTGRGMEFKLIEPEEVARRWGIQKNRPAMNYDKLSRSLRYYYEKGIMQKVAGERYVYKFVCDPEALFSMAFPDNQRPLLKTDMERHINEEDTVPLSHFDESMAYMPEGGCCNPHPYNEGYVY
sequence,measurement,setting,value
CATATA,binding signal,[1],"1.17 fold enrichment (6-mer frequency, TF over GST control)"
same,binding signal,[2],"1.07 fold enrichment (6-mer frequency, TF over GST control)"
same,binding signal,[3],"1.14 fold enrichment (6-mer frequency, TF over GST control)"
same,binding signal,[4],"1.08 fold enrichment (6-mer frequency, TF over GST control)"
same,binding signal,[5],"1.12 fold enrichment (6-mer frequency, TF over GST control)"
same,binding signal,[6],"1.06 fold enrichment (6-mer frequency, TF over GST control)"
same,binding signal,[7],"1.06 fold enrichment (6-mer frequency, TF over GST control)"
same,binding signal,[8],"1.06 fold enrichment (6-mer frequency, TF over GST control)"
same,binding signal,[9],"1.22 fold enrichment (6-mer frequency, TF over GST control)"
same,binding signal,[10],"1.08 fold enrichment (6-mer frequency, TF over GST control)"
same,binding signal,[11],"1.09 fold enrichment (6-mer frequency, TF over GST control)"
same,binding signal,[12],"1.03 fold enrichment (6-mer frequency, TF over GST control)"
same,binding signal,[13],"1.14 fold enrichment (6-mer frequency, TF over GST control)"
same,binding signal,[14],"1.11 fold enrichment (6-mer frequency, TF over GST control)"
same,binding signal,[15],"1.07 fold enrichment (6-mer frequency, TF over GST control)"
same,binding signal,[16],"1.17 fold enrichment (6-mer frequency, TF over GST control)"
same,binding signal,[17],"1.07 fold enrichment (6-mer frequency, TF over GST control)"
same,binding signal,[18],"1.09 fold enrichment (6-mer frequency, TF over GST control)"
same,binding signal,[19],"1.06 fold enrichment (6-mer frequency, TF over GST control)"
